Screens from PubChem.
Rows were chosen to be rich in hits. Some 3.4% of all compounds tested hit in one or more screens of this group.
ADAM10 inh – inhibits human ADAM10; O14672; recombinant ADAM10, EDANS/DABCYL FRET peptide cleavage, 3 h; inhibition, % at 7 µM; actives 0.62% (n = 370,000); AID 720582;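 active means inhibition above a per-campaign cutoff equal to the mean of compounds falling between control-based bounds plus 3 SD, cut at about 20% in these data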;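 further: 0% = DMSO wells while the 100% control is not disclosed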
HGIII-sPLA2 inh – Inhibits HGIII-sPLA2 liposome hydrolysis, primary screen | Q9NZ20 | QFRET BODIPY PC-A2 liposome hydrolysis, fluorescence | inhibition, % at 12.2 µM | actives 0.56% (n = 370,000) | AID 743126;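 active means inhibition above mean plus 3 SD of compounds lying within the high and low control bounds, cut at about 19% in these data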;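 further: 0% = median of test compound wells and 100% = no enzyme DMSO wells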
PLC-beta3 inh – blocks human PLC-beta3 enzyme activity. Q01970. Purified PLC-beta3, fluorogenic substrate, fluorescence. inhibition, % at 12.2 µM. actives 0.18% (n = 370,000); in the data active means inhibition above about 11%;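 further: 0% = median of compound wells on plate and 100% = full blocker control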
ADAM17 inh – ADAM17 inhibition, QFRET primary screen; P78536; recombinant ADAM17, EDANS/DABCYL FRET peptide cleavage; inhibition, % at 6.95 µM; actives 0.83% (n = 370,000);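 active means inhibition above the mean of compounds lying between control limits plus 3 SD, set per campaign, cut at about 8.5% in these data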;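 further: 0% = DMSO-only wells as the low control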
PLC-gamma1 inh – inhibitors of human phospholipase C gamma1 | purified PLC-gamma1, fluorogenic substrate, fluorescence | actives 0.84% (n = 370,000) | inhibition, % at 12.2 µM | AID 720700 | P19174; in the data active means inhibition above about 9.5%
proKLK7 act – activates the human kallikrein-7 zymogen; purified proKLK7, EDANS-DABCYL substrate fluorescence; 100% is mature enzyme control, 0% vehicle; activation, % at 7 µM; actives 0.9% (n = 370,000); P49862;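 active means activation above the mean of all tested compounds plus 3 SD, computed per campaign excluding outliers beyond control limits, cut at about 13% in these data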
KLK7 act conf – confirmation of human kallikrein-7 zymogen activators | activation, % at 7 µM | actives 68% (n = 3,200) | shares compounds with proKLK7 act | purified proKLK7, EDANS-DABCYL substrate fluorescence; scaled: vehicle 0, mature enzyme 100;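 active means activation, as change over the incubation, above the mean of all tested compounds plus 3 SD, cut at about 13% in these data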
EDANS-DABCYL int – fluorescence interference counter-screen for KLK7 activators. actives 80% (n = 3,200). shares compounds with proKLK7 act. activation, % at 7 µM. EDANS-DABCYL substrate fluorescence interference, no enzyme, 4 h; solvent 0%, active enzyme control 100%;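 active means activation above the all-compound mean plus 3 SD, ignoring values outside control-based bounds, cut at about 4.8% in these data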;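 further: value is the 4 h activation minus the activation read at time zero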
K7 EDANS ctr – EDANS fluorescence interference in dose response, no enzyme. shares compounds with proKLK7 act. EDANS-DABCYL peptide fluorescence interference. EC50, µM. actives 20% (n = 250). AID 720493;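 active means compounds that raise the fluorescence signal in this interference counterscreen, with EC50 at or below 10 µM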;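 further: intact quenched peptide substrate alone read at 355 nm excitation and 520 nm emission; signal is fluorescence gain from T0 to T4 after four hours at room temperature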
* hit, by the source's call; i = inactive; . = no result given.

SMILES	ADAM10 inh	HGIII-sPLA2 inh	PLC-beta3 inh	ADAM17 inh	PLC-gamma1 inh	proKLK7 act	KLK7 act conf	EDANS-DABCYL int	others
COc1cc(-c2ccc3oc(-c4ccsc4)c(C#CC4(O)CCCCC4)c3c2)cc(OC)c1OC	-328.8	1.8	i	-110.4	-409.8	12.8*	9.9	9.6*
C=CCOc1ccc(Br)cc1/C=N/O	-5.9	-8.2	1.4	-1.8	1.0	-0.2	.	.
O=C1C2C(c3ccccc3)=NN(c3ccccc3)C2C(=O)N1c1ccccc1 (stereo not drawn)	-303.4	-0.3	-183.6	-58.9	-166.9	14.5*	13.2*	18.0*
Cc1cccc(NC(=O)c2nc[nH]c2C(=O)Nc2cccc(C)c2)c1	-2.0	2.4	-1.2	-1.5	2.2	0.5	.	.
C[C@@H]1[C@@H](O)C[C@@]2(C[C@H](O)c3ccccc3O2)O[C@H]1c1ccccc1	-1.2	-4.3	-1.6	3.3	1.5	0.1	.	.
CCc1c(C)c2ccc(O)c(CN3CCCC3)c2oc1=O	i	-9.2	i	i	i	38.2*	58.7*	63.1*
O=C(CN1C(=O)NC2(CCCCC2)C1=O)Oc1ccc2c(C(F)(F)F)cc(=O)oc2c1	i	-17.7	i	i	i	63.4*	60.7*	65.7*
O=C(O)COc1ccc2nsnc2c1Cl	-383.9	-0.1	i	-113.1	i	19.5*	26.8*	23.7*
Nc1ccc(-c2nc3ncccc3o2)c(O)c1	i	5.2	i	i	-470.6	21.0*	22.1*	20.9*
CC1(C)Oc2ccc3ccc(=O)oc3c2C(/C=N/O)C1=O (stereo not drawn)	-86.1	-3.0	-13.1	-24.0	-11.8	27.5*	17.1*	18.2*
COc1ccc(Nc2oc(COc3ccc(C)cc3)nc2C#N)cc1	19.7	-6.6	1.1	6.0	-1.0	0.3	.	.
CCCc1cc(NCCN(C)C)n2c(nc3ccccc32)c1C#N	i	4.7	i	i	i	57.1*	20.1*	6.5*	K7 EDANS ctr=>69.5
COc1cccc(Oc2c(C)oc3c(CN4CCOCC4)c(O)ccc3c2=O)c1	-493.2	6.0	-392.1	-184.9	-279.9	31.4*	12.3	22.7*
CCOc1ccc(CNC(=S)N/N=C\c2ccc([N+](=O)[O-])cc2)cc1	-5.7	-2.4	-0.7	-0.4	1.7	-0.1	.	.
COCc1[nH]nc2c1C(c1ccc(F)cc1)N(c1ccc(OC)cc1)C2=O (stereo not drawn)	1.1	-0.3	0.9	6.5	5.2	-0.4	.	.
COc1ccc(NC(=S)Nc2ccc3cn[nH]c3c2)cc1	-33.9	16.6	-10.4	-12.4	7.2	1.1	.	.
O=C(O)c1cc2nccc(-c3ccco3)n2n1	-243.2	-0.4	i	-89.7	-450.4	17.7*	23.1*	22.2*
COC(=O)c1cc(-c2ccc(C(C)=O)cc2)c(=O)n2c1CCC2	i	-4.6	i	-278.3	i	39.4*	71.9*	71.2*
COC(=O)[C@]12C[C@H](CC(=O)NCCC(C)C)C(=O)N(Cc3ccco3)C1=C[C@H](C(C)(C)C)O[C@@H]2C	1.4	-14.9	1.1	0.5	-4.5	-0.4	.	.
COc1ccc(OC)c(NC(=O)O[C@@H]2CC[C@@]34CCCN3C(=O)CCC[C@H]4C2)c1	-5.0	6.7	0.2	-3.7	0.1	.	.	.
COc1ccc(C(=O)n2cc(C(=O)c3cc(C)ccc3O)cn2)cc1OC	-1.2	-14.6	-9.0	-2.9	-8.6	21.5*	55.5*	49.2*
